# Laboratory results published in PubChem BioAssay.
# “And” between values parts separate entries of the source, which are not always exact repeats. Equal entries are not always repeated. Some structures have more than one record in an assay (separate samples or runs), and their calls can disagree. The source made the active and inactive calls.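 The calls were made as follows, unless noted: active = z-score of at least 1.8 in each of two replicates, scored against plate mean and spread of sample wells; inactive = the rest.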
# What was measured:
# [1] = biological target: NAD(+) hydrolase SARM1 (Homo sapiens) (UniProt Q6SZW1); experiment: blocking NAD cleavage by SARM1 SAM-TIR – cell lysate, NAD-Glo luminescence (AID 1508614;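 active = compound whose remaining NAD level is above about 45 nM, limit read from the data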;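 also: higher remaining NAD means stronger inhibition of SARM1 NADase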); settings: SAM-TIR HEK293T lysate NADase, at 1 µM, stronger effect = higher value
# [2] = biological target: Mitogen-activated protein kinase 7 (Homo sapiens) (UniProt Q13164); experiment: Gal4-ERK5 driven luciferase induction – cell-based, HTS, primary screen (AID 1508626;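 active = luciferase signal above three times the same-plate solvent-only control wells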;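 also: luciferase driven by Gal4-ERK5 fusion binding five Gal4 sites before minimal TATA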); settings: HeLa Gal4-ERK5 transactivation, 18 h, at 5 µM, stronger effect = higher value
# [3] = galactose survival enhancers in mitochondrial complex I cybrids – cell-based, galactose medium, ATP luminescence, primary screen (AID 1645843); settings: complex I mutant cybrid cells, 72 h, stronger effect = higher value;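 also: positive z means more ATP and so rescue of galactose-driven cybrid death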
# [4] = growth inhibition, single agent or in combination, cell-based, chromothripsis tumors, cisplatin or BGB combos (AID 1671449; in the data active = inhibition above about 80%;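 also: cells exposed for 96 hours; 0% = vehicle DMSO and 100% = killing by high DMSO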); settings: LFS_MB_P medulloblastoma cells
# [5] = growth inhibition, single agent and combos, cell-based, chromothripsis tumors, cisplatin or BGB combos (AID 1671450; in the data active = inhibition above about 80%;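 also: cells exposed to compound for four days; 0% = vehicle DMSO and 100% = cell killing by high DMSO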); settings: HDN33 neuroblastoma cells, stronger effect = higher value
# [6] = growth inhibition, single agents and combos, ICB984, cell-based, cisplatin or BGB combos, synergistic combos for chromothripsis tumors (AID 1671451; call rule not given here;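 also: cells exposed for 96 hours before readout; 0% = vehicle DMSO and 100% = killing by high DMSO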); settings: ICB984 medulloblastoma cells, drug combinations, stronger effect = higher value
# [7] = growth inhibition, single agents and combos, LFS_MB_1R, cell-based, cisplatin or BGB combos, synergistic combos for chromothripsis tumors (AID 1671452; in the data active = inhibition above about 80%;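 also: cells exposed for 96 hours before readout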); settings: LFS_MB_1R medulloblastoma cells, stronger effect = higher value
# [8] = growth inhibition, single agents and combos, HTB85, cell-based, BGB or cisplatin IC20 combos, synergistic combos for chromothripsis tumors (AID 1671453; in the data active = inhibition above about 80%;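 also: cells exposed for 96 hours before readout; 0% = vehicle DMSO and 100% = high DMSO killing control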); settings: HTB85 osteosarcoma cells, drug combinations, stronger effect = higher value
# [9] = growth inhibition, single agents and combos, CRL2098, cell-based, BGB or cisplatin IC20 combos, synergistic combos for chromothripsis tumors (AID 1671454; in the data active = inhibition above about 80%;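 also: cells exposed for 96 h before readout; 0% = vehicle DMSO and 100% = killing by high DMSO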); settings: CRL2098 osteosarcoma cells, drug combinations, stronger effect = higher value
# [10] = growth inhibition, single agents and combos, HD-MB03, cell-based, BGB or cisplatin IC20 combos, synergistic combos for chromothripsis tumors (AID 1671455; in the data active = inhibition above about 83%;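 also: 0% = vehicle DMSO and 100% = high DMSO as cytotoxic control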); settings: HD-MB03 medulloblastoma cells, stronger effect = higher value
# [11] = growth inhibition, single agents and combos, UWB1.289, cell-based, BGB or cisplatin combos, synergistic combos for chromothripsis tumors (AID 1671456; in the data active = inhibition above about 80%;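 also: cells exposed to compound for four days; 0% = vehicle DMSO and 100% = killing by high DMSO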); settings: UWB1.289 ovarian carcinoma cells, stronger effect = higher value
# [12] = growth inhibition, single agents and combos, LFS_MB_2R, cell-based, cisplatin combos, synergistic combos for chromothripsis tumors (AID 1671457; in the data active = inhibition above about 80%;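 also: cells exposed to compound for four days before readout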); settings: LFS_MB_2R medulloblastoma cells, stronger effect = higher value
# [13] = growth inhibition, MDA-MB-436, cell-based, BGB or cisplatin combos, synergistic combos for chromothripsis tumors (AID 1671458; call rule not given here;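 also: cells exposed for 96 hours; 0% = vehicle DMSO and 100% = killing by high DMSO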); settings: MDA-MB-436 breast carcinoma growth inhibition, drug combinations, stronger effect = higher value
# [14] = UWB1.289_BRCA1 ovarian cancer growth, cell-based, BGB or cisplatin combinations (AID 1671459; in the data active = inhibition above about 80%); settings: UWB1.289 BRCA1 ovarian carcinoma, drug combinations, stronger effect = higher value
# [15] = drug combination toxicity in non-malignant astrocytes – cell-based, BGB or cisplatin IC20 combos, cytotoxicity control for chromothriptic childhood tumor combination screen (AID 1671460; in the data active = inhibition above about 80%;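 also: cells exposed to compounds for 96 hours before viability readout; 0% = vehicle and 100% = killing control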); settings: Human astrocytes, viability inhibition, drug combinations, at 0.5 µM, stronger effect = higher value
# [16] = BT084 cell growth, single and combined drugs, ICGC_MB145, cisplatin and BGB IC40 combos (AID 1671461; in the data active = inhibition above about 80%;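 also: cells exposed to drugs for 96 hours; 0% = vehicle DMSO and 100% = high DMSO full killing control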); settings: BT084 medulloblastoma cells, drug combinations, stronger effect = higher value
# [17] = RCMB18 cell growth, single agent and combined, cisplatin and BGB IC40 combos (AID 1671462; in the data active = inhibition above about 80%;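 also: cells exposed to compound for four days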); settings: RCMB18 medulloblastoma cells, stronger effect = higher value
# [18] = CRL1545 cell growth, single agent and combined, cisplatin and BGB IC20 combos (AID 1671464; in the data active = inhibition above about 80%;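 also: cells exposed to compound for 96 hours before readout; 0% = vehicle DMSO and 100% = high DMSO killing control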); settings: CRL1545 osteosarcoma cells, stronger effect = higher value
# [19] = measured here: combination with BGB IC40, at 0.05 µM
# [20] = measured here: with BGB IC20 combination, at 0.5 µM
# [21] = measured here: with cisplatin IC20 combination, at 0.5 µM
# [22] = measured here: combination with cisplatin, at 0.5 µM
# [23] = measured here: combination with cisplatin, at 5 µM
# NAD(+) hydrolase SARM1 (Homo sapiens), sequence (Q6SZW1 whole entry, looked up, the tested form may be a part): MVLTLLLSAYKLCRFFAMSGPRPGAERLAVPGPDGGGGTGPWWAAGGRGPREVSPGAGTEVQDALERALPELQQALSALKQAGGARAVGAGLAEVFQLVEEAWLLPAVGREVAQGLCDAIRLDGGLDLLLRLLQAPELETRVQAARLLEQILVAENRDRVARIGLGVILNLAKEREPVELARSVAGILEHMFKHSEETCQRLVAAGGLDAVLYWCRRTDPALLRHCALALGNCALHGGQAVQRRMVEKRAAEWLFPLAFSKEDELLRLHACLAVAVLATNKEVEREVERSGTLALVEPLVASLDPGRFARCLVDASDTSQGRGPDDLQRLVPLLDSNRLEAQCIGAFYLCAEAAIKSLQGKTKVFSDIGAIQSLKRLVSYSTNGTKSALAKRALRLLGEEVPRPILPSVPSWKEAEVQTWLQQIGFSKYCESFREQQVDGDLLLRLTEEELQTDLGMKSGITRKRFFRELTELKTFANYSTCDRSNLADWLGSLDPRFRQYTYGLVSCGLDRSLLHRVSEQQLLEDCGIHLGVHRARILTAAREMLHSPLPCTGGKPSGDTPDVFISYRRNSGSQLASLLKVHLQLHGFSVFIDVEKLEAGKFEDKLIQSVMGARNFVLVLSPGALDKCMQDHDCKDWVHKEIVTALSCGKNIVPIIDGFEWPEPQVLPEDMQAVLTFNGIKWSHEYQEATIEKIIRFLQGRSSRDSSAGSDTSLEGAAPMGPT
# Mitogen-activated protein kinase 7 (Homo sapiens), sequence (Q13164 whole entry, looked up, the tested form may be a part): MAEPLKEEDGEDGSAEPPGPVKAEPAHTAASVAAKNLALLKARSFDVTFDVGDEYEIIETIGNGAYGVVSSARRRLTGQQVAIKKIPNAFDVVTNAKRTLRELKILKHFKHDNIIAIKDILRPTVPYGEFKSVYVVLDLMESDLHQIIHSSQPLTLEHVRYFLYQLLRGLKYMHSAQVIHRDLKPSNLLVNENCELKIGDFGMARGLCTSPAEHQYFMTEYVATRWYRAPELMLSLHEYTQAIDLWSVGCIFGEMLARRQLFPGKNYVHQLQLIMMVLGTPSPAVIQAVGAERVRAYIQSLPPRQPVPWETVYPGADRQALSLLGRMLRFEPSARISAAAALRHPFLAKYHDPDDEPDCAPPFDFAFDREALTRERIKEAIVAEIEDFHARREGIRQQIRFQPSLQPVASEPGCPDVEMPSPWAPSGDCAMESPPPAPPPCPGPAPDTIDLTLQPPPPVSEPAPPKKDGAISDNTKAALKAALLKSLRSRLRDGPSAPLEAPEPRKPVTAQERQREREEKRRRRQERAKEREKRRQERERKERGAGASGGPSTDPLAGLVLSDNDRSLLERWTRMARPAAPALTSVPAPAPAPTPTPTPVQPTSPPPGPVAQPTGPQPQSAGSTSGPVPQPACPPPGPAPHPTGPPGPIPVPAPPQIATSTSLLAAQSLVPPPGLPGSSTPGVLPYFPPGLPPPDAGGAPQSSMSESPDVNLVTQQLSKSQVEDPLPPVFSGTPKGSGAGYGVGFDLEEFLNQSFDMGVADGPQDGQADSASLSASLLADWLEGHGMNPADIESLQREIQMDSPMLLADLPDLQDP
smiles,measurement,setting,value
O=C(CCCN1CCN(c2ccccn2)CC1)c1ccc(F)cc1,remaining NAD,[1],10 nM (inactive)
same,luciferase signal,[2],92 AU (inactive)
same,z-score,[3],-0.625 (inactive)
CC(C)COCC(CN(Cc1ccccc1)c1ccccc1)N1CCCC1 (configuration not stated),remaining NAD,[1],10 nM (inactive)
same,luciferase signal,[2],280 AU (inactive)
same,z-score,[3],-0.24 (inactive) and -2.13 (inactive)
CC(=O)N(O)CCCCCNC(=O)CCC(=O)N(O)CCCCCNC(=O)CCC(=O)N(O)CCCCCN,remaining NAD,[1],10 nM (inactive)
same,luciferase signal,[2],40 AU (inactive)
same,z-score,[3],0.76 (inactive)
C[C@]12C=CC(=O)C=C1CC[C@H]1[C@@H]3C[C@@H](O)[C@](O)(C(=O)CO)[C@@]3(C)C[C@H](O)[C@@]12F,remaining NAD,[1],10 nM (inactive)
same,luciferase signal,[2],36 AU (inactive)
same,z-score,[3],2.37 (active) and 0.76 (inactive)
Cc1oncc1C(=O)Nc1ccc(C(F)(F)F)cc1,remaining NAD,[1],10 nM (inactive)
same,luciferase signal,[2],120 AU (inactive)
same,z-score,[3],1.22 (inactive) and 1.26 (inactive) and 0.055 (inactive)
same,inhibition,"[4]; at 0.5 µM, stronger effect = higher value",-30.3% (inactive)
same,inhibition,"[4]; measured here: combination with BGB IC20, at 0.005 µM",-32.3%
same,inhibition,"[4]; measured here: combination with BGB IC40, at 0.005 µM",-17.1%
same,inhibition,[4]; [19],-23.8%
same,inhibition,"[4]; measured here: combination with cisplatin, at 0.5 µM, stronger effect = higher value",-32.5%
same,inhibition,"[4]; measured here: combination with cisplatin, at 5 µM, stronger effect = higher value",34.4%
same,inhibition,"[5]; BGB combo, at 5 µM",22.1%
same,inhibition,[5]; at 0.5 µM,-14.7% (inactive)
same,inhibition,"[5]; cisplatin combo, at 5 µM",36.7%
same,inhibition,[5]; [20],2.4%
same,inhibition,[5]; [21],-16.7%
same,inhibition,"[5]; single agent, at 5 µM",48%
same,inhibition,"[6]; BGB IC20 combo, at 0.005 µM",16.5%
same,inhibition,"[6]; BGB IC40 combo, at 0.005 µM",-7.12%
same,inhibition,"[6]; BGB IC40 combo, at 0.05 µM",33.8%
same,inhibition,[6]; at 0.5 µM,-22.9% (inactive)
same,inhibition,"[6]; cisplatin combo, at 0.05 µM",31.4%
same,inhibition,"[6]; cisplatin combo, at 0.5 µM",-18.9%
same,inhibition,"[6]; cisplatin combo, at 5 µM",-28.5%
same,inhibition,"[6]; measured here: 5 uM single agent, at 5 µM",9.62%
same,inhibition,[7]; at 0.5 µM,-18.1% (inactive)
same,inhibition,[7]; [19],-48.9%
same,inhibition,[7]; [22],-43.1%
same,inhibition,[7]; [23],-31%
same,inhibition,[8]; at 0.5 µM,-9.93% (inactive)
same,inhibition,"[8]; measured here: with BGB IC20, at 0.5 µM",-10.4%
same,inhibition,"[8]; measured here: with BGB IC20, at 5 µM",14.1%
same,inhibition,"[8]; measured here: with cisplatin IC20, at 0.5 µM",-18.2%
same,inhibition,"[8]; measured here: with cisplatin IC20, at 5 µM",0.987%
same,inhibition,"[8]; single agent, at 5 µM",24.3%
same,inhibition,[9]; at 0.5 µM,-47.6% (inactive)
same,inhibition,"[9]; measured here: combination with BGB at IC20, at 0.5 µM",-10.4%
same,inhibition,"[9]; measured here: combination with cisplatin at IC20, at 0.5 µM",-126%
same,inhibition,[10]; at 0.5 µM,1.82% (inactive)
same,inhibition,"[10]; measured here: combo with BGB at IC20, at 0.5 µM",-13.1%
same,inhibition,"[10]; measured here: combo with cisplatin at IC20, at 0.5 µM",15.3%
same,inhibition,[11]; at 0.5 µM,4.13% (inactive)
same,inhibition,"[11]; measured here: inhibition with BGB combination, at 0.05 µM",-13.1%
same,inhibition,"[11]; measured here: inhibition with cisplatin combination, at 0.05 µM",-27.7%
same,inhibition,[12]; at 0.5 µM,-14.8% (inactive)
same,inhibition,[12]; [22],-17.8%
same,inhibition,[12]; [23],30.1%
same,inhibition,[13]; at 0.5 µM,3.93% (inactive)
same,inhibition,"[13]; measured here: BGB combination, at 0.5 µM",12.3%
same,inhibition,"[13]; measured here: BGB combination, at 5 µM",48.9%
same,inhibition,"[13]; measured here: cisplatin combination, at 0.5 µM",-7.42%
same,inhibition,"[13]; measured here: cisplatin combination, at 5 µM",42.4%
same,inhibition,"[14]; BGB combination, concentration series, at 5 µM",74.1%
same,inhibition,[14]; at 0.5 µM,6.99% (inactive)
same,inhibition,"[14]; cisplatin combination, concentration series, at 5 µM",66.1%
same,inhibition,[15],23.1% (inactive)
same,inhibition,[15]; measured here: combo with BGB IC20,15.1%
same,inhibition,[15]; measured here: combo with cisplatin IC20,28.3%
same,inhibition,[16]; at 0.5 µM,5.65% (inactive)
same,inhibition,"[16]; cisplatin combination, at 0.5 µM",-5.97%
same,inhibition,"[16]; cisplatin combination, at 5 µM",60.5%
same,inhibition,"[16]; measured here: BGB IC40 combination 0.05 uM, at 0.05 µM",32%
same,inhibition,"[16]; single agent, at 5 µM",51.2%
same,inhibition,[17]; at 0.5 µM,-7.24% (inactive)
same,inhibition,"[17]; cisplatin combo, at 5 µM",23.6%
same,inhibition,"[17]; measured here: BGB IC40 combination, at 0.05 µM",-20.4%
same,inhibition,[17]; [22],-2.75%
same,inhibition,"[17]; single agent, at 5 µM",34.1%
same,inhibition,[18]; at 0.5 µM,-17.2% (inactive)
same,inhibition,[18]; [20],-12.4%
same,inhibition,[18]; [21],-21.5%
same,inhibition,"[18]; single agent, at 0.05 µM",-28.9%
same,inhibition,"[18]; single agent, at 5 µM",28.1%
CNC[C@H](O)c1cccc(O)c1,remaining NAD,[1],10 nM (inactive)
same,luciferase signal,[2],40 AU (inactive)
same,z-score,[3],0.64 (inactive)
NCCCCCC(=O)O,remaining NAD,[1],10 nM (inactive)
same,luciferase signal,[2],40 AU (inactive)
same,z-score,[3],1.05 (inactive)
COc1cc2c3cc1Oc1cc(ccc1O)C[C@@H]1c4c(cc(OC)c(O)c4Oc4ccc(cc4)C[C@@H]3N(C)CC2)CC[N+]1(C)C,remaining NAD,[1],10 nM (inactive)
same,luciferase signal,[2],32 AU (inactive)
same,z-score,[3],0.605 (inactive)
Fc1ccc(C(c2ccc(F)cc2)N2CCN(C/C=C/c3ccccc3)CC2)cc1,remaining NAD,[1],10 nM (inactive)
same,luciferase signal,[2],116 AU (inactive)
same,z-score,[3],-1.04 (inactive) and -1.24 (inactive) and -2.23 (inactive)
CN(C)C(=O)Oc1cccc([N+](C)(C)C)c1,remaining NAD,[1],10 nM (inactive)
same,luciferase signal,[2],48 AU (inactive)
same,z-score,[3],0.53 (inactive) and 0.21 (inactive)
C[C@]12CC[C@@H]3c4ccc(O)cc4CC[C@H]3[C@@H]1CCC2=O,remaining NAD,[1],10 nM (inactive)
same,luciferase signal,[2],28 AU (inactive)
same,z-score,[3],-0.23 (inactive) and -0.335 (inactive)
Cc1ccc(C(=O)c2ccc(CC(=O)O)n2C)cc1,remaining NAD,[1],10 nM (inactive)
same,luciferase signal,[2],84 AU (inactive)
same,z-score,[3],1.02 (inactive)
O=P(O)(O)C(O)(Cc1cccnc1)P(=O)(O)O,remaining NAD,[1],10 nM (inactive)
same,luciferase signal,[2],1260 AU (active)
same,z-score,[3],0.515 (inactive)
